Screens deposited in PubChem BioAssay by National Center for Advancing Translational Sciences (NCATS).
The full list was thinned out, with hits kept by preference.
Pf Dd2 inh = inhibitors of Plasmodium falciparum Dd2 growth | 120,000 tested, 4.3% active | AID 1347417 | Potency, µM (series often up to 28.9 µM), actives largely listed as inhibitors | P. falciparum Dd2 growth, SYBR Green, 72 h; active means well fitted inhibition curve with a large enough effect; further: nearly all actives have a fitted effect of over 65% in size
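Readout: SYBR Green fluorescence, 485 nm excitation, 535 nm emission, after ~16 h lysis at 37C. Before that, Dd2-infected red cells (2.5% hematocrit) grew 72 h with compound, 29 uM top final concentration.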
Hits are given with their value; – = inactive; [ ] = remark or other dose.

SMILES	Pf Dd2 inh
CN(Cc1cccnc1)c1nc2c(c(=O)[nH]1)CCN(Cc1cccc(F)c1)CC2	–[5.79 µM]
O=C(Cn1nnnc1CN1CCOCC1)N1CCN(c2ccc(Cl)cc2)CC1	–
Cc1ccc(NC(=O)CCn2nc(C)c3c(C)n(-c4ccccc4)nc3c2=O)cc1Cl	–
O=C1CCN(C(=O)C2CCN(C(=O)CCc3ccccc3)CC2)CCCCCCN1	–
COc1cccc(N2C(=O)NC(=NC3CCCC3)C23CCCN(C(=O)c2ccccc2F)C3)c1 (stereo not drawn)	–
COc1ccc(C(=O)NC(c2ccccc2Cl)c2cc(Cl)c3cccnc3c2O)cc1 (stereo not drawn)	3.5µM
O=C1CC(c2ccccc2)N(C(=O)CNC(=O)c2n[nH]c3ccccc23)CCCCCN1 (stereo not drawn)	–
COc1ccc(NC2CCCN(C(=O)c3cn(CCCN)nn3)C2)cc1 (stereo not drawn)	–
COC1CCC12CCN(C(=O)NC1CCCCC1)CC2 (stereo not drawn)	–
Cc1cnc(CCNC(=O)c2cn(C)cn2)n1CC1CC1	–
CC(C)C(NC(=O)C1CCN(C(=O)C2CC2)CC1)c1nccn1C (stereo not drawn)	–
Cc1cc(C)n(CCNC(=O)c2cn(CCN3CCNCC3)nn2)c(=O)n1	–
Clc1ccc(-c2cnc([C@@H]3COCCN3Cc3ccccc3)[nH]2)cc1	10µM
OC1(CN2CCN(Cc3cccc(Cl)c3)CC2)CCCNC1 (stereo not drawn)	–
COc1ccc(OC)c(CN2CCOc3ccc(C(=O)NCc4ccc(C)cc4)cc3C2)c1	–
COCCOC1CCN(C(=O)NCc2ccc(F)cc2)CC1	–
COc1ccc(-c2nn(-c3ccccc3)cc2CN2CCCC(CO)C2)c(F)c1 (stereo not drawn)	8.9µM
CCN(CC)Cc1ccc2c(c1)CN(C(=O)COc1ccc(C)cc1)CCO2	2.8µM
COc1ccc(OC)c(CNC(=O)C2CCCCC(=O)N2)c1 (stereo not drawn)	–
COCCNC(=O)Cc1ccc(N(Cc2ccc(C)cc2)C(=O)c2ccco2)cc1	5.62µM
COc1cccc(NC(=O)c2cc3c(-c4ccc(Cl)cc4)nn(C)c3s2)c1	3.16µM
CN1C[C@@H](NC(=O)Nc2ccccc2)C[C@H]1c1nc(-c2cnccn2)no1	–
Nc1nc(C2CC(O)C2)cc(N2CCCN(C(=O)c3ccoc3)CC2)n1 (stereo not drawn)	–
Cc1nc2c(c(-c3ccc(O)cc3)n1)CN(Cc1cccc3ccccc13)CC2	–
COc1ccc(-c2ccccc2NC(=O)C2CCCN(Cc3cccc(F)c3F)C2)cc1 (stereo not drawn)	–
SMILES	Pf Dd2 inh
Cc1c(CC(=O)NC2CCOC2=O)c2c(n1Cc1ccccc1F)CCCC2=O (stereo not drawn)	–
CCC(Sc1nc2cc3c(cc2c(=O)n1CCCC(=O)NCc1ccc(OC)cc1)OCO3)C(=O)NCCCOC (stereo not drawn)	–
C=CCn1nc(C)c(CN2CCC(Oc3ccccc3OC)(C(=O)O)CC2)c1C	–
COc1ccc(/C=C/C(=O)Nc2sc3c(c2C(N)=O)CCCC3)cc1	–
O=C(NCCC1CCN(C(=O)Nc2ccc(F)cc2F)CC1)c1cc(F)ccc1F	–
Cc1ccnn1CCC(=O)N1CC[C@H](N2CCN(C)CC2)[C@H](CCC(=O)O)C1	–
O=C(NC1CCCN(c2cc(-c3ccc(F)cc3)[nH]n2)C1)c1ccc2nc[nH]c2c1 (stereo not drawn)	–
O=C(c1cccn2c(=O)c3cc(Cl)ccc3nc12)N1CCN(c2ccccc2F)CC1	–
Cc1ccc(O[C@H]2CCOC[C@H]2NC(=O)C2CCS(=O)(=O)CC2)cn1	–
Cn1cc(S(=O)(=O)c2ccccc2)c(=O)c2cc(F)c(N3CCOCC3)cc21	–
CCCCN1CCC(CNC(=O)c2cccc(C3CCNC3)c2)CC1 (stereo not drawn)	–
CCCn1c2ccc(C)cc2c2nnc(SCCN3CCCCC3)nc21	8.91µM
COc1cccc(CN2CC(Oc3ccccc3C(=O)NC3CC3)C2)n1	3.98µM
Cc1cccc(C(=O)N2CCc3cc(CNS(=O)(=O)c4cccs4)ccc32)c1	–
O=C(NC1CCN(Cc2ccccc2)CC1)C1CCCN(c2cnn(Cc3ccccc3)c(=O)c2)C1 (stereo not drawn)	–
CCOC(=O)c1c(C)oc2nc(C)nc(N(C)Cc3ccccc3)c12	13µM
COC(=O)c1ccc2c(c1)N(Cc1ccccc1)C(=O)c1ccccc1S2(=O)=O	–
Cc1cccc(-c2noc([C@@H]3Cc4nc[nH]c4CN3C(=O)Nc3cccc(F)c3)n2)c1	13µM
COc1ccc(-c2noc(C(=O)O)c2[C@@H](C)NC(=O)c2cccnc2)cc1	–
CC(=O)N1CCN(C[C@@H]2C=C(C)[C@H](Cc3nnc(-c4cccnc4)o3)C[C@H]2C(C)C)CC1	7.9µM
COc1ccccc1CNC(=O)c1cc2c(-c3ccc(Cl)cc3)nn(C)c2s1	–
CCn1ncc(N2CCC(NC(=O)Cc3ccc(C)cc3)CC2)cc1=O	–
O=C(c1cccs1)c1cn(CCOc2ccccc2Cl)c2ccccc12	3.2µM
COc1ccc(CN2CCc3nc(N4CCN(C)CC4)[nH]c(=O)c3CC2)c(OC)c1	–[5.79 µM]
CC(C)OCCCNC(=O)c1ccc(CSc2nc3cccnc3n2Cc2ccccc2)cc1	–
SMILES	Pf Dd2 inh
CN(C)C(=O)CN1C(=O)CO[C@H](c2ccc(NC(=O)c3ccc(F)c(Cl)c3)cc2)[C@H]1CO	–
O=C(O)C1Cc2nc[nH]c2CN1C(=O)c1cccc(-n2cccn2)c1 (stereo not drawn)	–
O=C(c1coc(COc2cccc(C(F)(F)F)c2)n1)N1CCCCCCC1	–
Cc1sc2cc(C(=O)NCCN3CCOCC3)[nH]c2c1CN1CCCCC1	–
O=C(c1cccnc1)N1CCCC(Cc2nc(C3CCOCC3)no2)C1 (stereo not drawn)	–
O=C(NCc1ccc(F)cc1F)C1CCCN(c2cn[nH]c(=O)c2)C1 (stereo not drawn)	–
O=C1CC2(CCN(C(=O)c3ccc(C(F)(F)F)cc3)CC2)Oc2cc(Cl)ccc21	–
CCn1c2ccccc2c2nnc(SCC(=O)Nc3ccccc3OC)nc21	–
OCC1(Cc2ccccc2)CCN(Cc2ccccc2-c2ccco2)CC1	8.9µM
COc1ccc(Nc2ncncc2-c2nc(-c3ccccc3)no2)cc1OC	–
CCOc1ccccc1NC(=O)CSC1=Nc2ccccc2C2=NC(CC(=O)NC3CCCCC3)C(=O)N12 (stereo not drawn)	11.2µM
CCN(CC)S(=O)(=O)c1ccc2c(c1)N(CC(=O)Nc1ccc(F)cc1)C(=O)CO2	–
Cc1ccc(CN2CCn3c(nnc3[C@@H]3C[C@@H](O)CN3Cc3cccnc3)C2)o1	–
O=C1CCN(C(=O)[C@@H]2CCCN2C(=O)NCCc2ccccc2)CCCCCCN1	–
Cc1ccc(NC(=O)N2CCN(c3nnnn3-c3cccc(C(F)(F)F)c3)CC2)cc1F	7.9µM
COCCN1C(=O)c2ccccc2C(C(=O)NCc2ccc(Cl)cc2)C12CCCCC2 (stereo not drawn)	–
CCCCNC(=O)CC1N=C2c3ccccc3N=C(SCC(=O)NCc3ccccc3Cl)N2C1=O (stereo not drawn)	10µM
COC[C@@H]1CN(C(=O)c2ccc(OC)nc2)C[C@H]1c1ccncc1	–
COCCN1C(=O)[C@@H]2C[C@@H](CN2Cc2ccc(C(F)(F)F)cc2)Oc2ccccc21	14µM
CSc1ncc(C(=O)N2CCN(c3cc(C)ccc3C)CC2)c(C)n1	–
O=C1c2c(nc(COc3ccc4c(c3)OCO4)n2Cc2ccccc2)NCCN1Cc1cccc(Cl)c1	–
COCCN1CCOc2nc(-c3cc(F)cc(OC)c3)ncc2C1=O	–
Cc1cc(C)c(NC(=O)Cn2c(=O)n(CC(=O)NCCc3ccccc3)c(=O)c3ccccc32)c(C)c1	–
C[C@]1(CO)[C@H]2Cc3sc(-c4ccccc4)nc3[C@@H](CC(=O)N3CCOCC3)[C@]2(C)CC[C@H]1O	–
O=C(c1cncnc1)N1CC[C@H](c2nc3ccc(F)cc3[nH]2)C1	–
